Measured values from PubChem BioAssay (NCI).
Compounds without any hit were thinned out: in the full panel of roughly 83,000, 20% have a hit.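 Plates (96-well) were seeded with cells, treated with compound at one concentration, and incubated for 48 hours before percent growth was determined.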 Activity calls are given as the source filed them. Rule for the calls: active = growth percent below 10; inactive = the rest.

What was measured:
Assay in all cases: NCI-60 one-dose screen, 48 h (100 = growth as untreated, 0 = no growth, -100 = all killed)
[1] = system: SK-MEL-2 melanoma; settings: 10 µM unless noted
[2] = system: SN12C renal; settings: 10 µM unless noted
[3] = system: UO-31 renal; settings: 10 µM unless noted
[4] = system: TK-10 renal; settings: 10 µM unless noted
[5] = system: ACHN renal; settings: 10 µM unless noted
[6] = system: CAKI-1 renal; settings: 10 µM unless noted
[7] = system: A498 renal; settings: 10 µM unless noted
[8] = system: CCRF-CEM leukemia; settings: 10 µM
[9] = system: EKVX NSCLC; settings: 10 µM
[10] = system: MOLT-4 leukemia; settings: 10 µM unless noted

Measured: growth

Oc1ccc(Br)cc1/C=N/NC(=S)NC12CC3CC(CC(C3)C1)C2
active: [3] -2.23% | [5] 2.67% | [6] -35.3% | [8] -21.1%
inactive: [1] 48.2% | [2] 20.1% | [4] 27.9% | [7] 53.3%

NNC(=O)CNc1ccc2ccccc2c1
inactive: [1] 98.7% | [9] 105% | [3] 70.9% | [4] 119% | [5] 101% | [6] 106% | [8] 101% | [10] 83.6%

Oc1ccc([S+](c2ccc(O)cc2)c2ccc(O)cc2)cc1
inactive: [1] 117% | [2] 95.2% | [3] 87.5% | [4] 115% | [5] 106% | [6] 102% | [7] 71.3% | [8] 100% | [10] 89.2%

CCCCCC(=C/c1ccccc1)/C=N/N=C(N)N
active: [1] -55.7% | [5] 1.62% | [10] 8.92%
inactive: [9] 46.1% | [4] 72.9% | [8] 15.7%

CCOC(=O)C1CCCN1C(=O)C1(NC(C)=O)CCCC1 (centres undefined)
inactive: [1] 110% | [9] 100% | [3] 88.5% | [4] 107% | [5] 117% | [8] 97.4%

CCCCCN1CCN(C(CC(=O)c2ccccc2)C(=O)c2ccccc2)CC1 (centres undefined)
inactive: [1] 104% | [9] 110% | [3] 95% | [4] 99.9% | [5] 106% | [6] 81.6% | [10] 27.9%
active: [8] -14.7%

CCN(CC)CCCNc1c2ccc(Cl)cc2nc2ccc(OC)cc12
inactive: [2] 10.7%
active: [1] -3.63% | [3] -69.2% | [4] -4.36% | [5] 1.29% | [6] 4.67% | [7] -62.2% | [8] -10.1% | [10] -20.8%

Oc1ccc(CN(Cc2ccc(C(F)(F)F)cc2)Cc2ccc(O)c3ncccc23)c2cccnc12
inactive: [1] 24.5% | [9] 19% | [4] 14.7% | [7] 41.6% | [10] 10.4%
active: [5] 9.38% | [6] 5.6% | [8] 8.17%

COc1ccc(/C=C2\CCCC3=C2N=C2SC=NN2C3c2ccc(OC)c(OC)c2)cc1OC (centres undefined)
inactive: [1] 109% | [2] 40.7% | [3] 40% | [4] 60.9% | [5] 37.4% | [6] 32.5% | [7] 42.8% | [10] 54.7%
active: [8] 7.48%

CN1NC(c2ccccc2)NN(C)C1=O
inactive: [1] 110% | [2] 98.4% | [3] 67.8% | [4] 114% | [5] 95.1% | [6] 85.4% | [7] 119%

O=C(O)CS(=O)c1ccc(Cl)cc1 (centres undefined)
inactive: [1] 114% | [2] 104% | [3] 102% | [4] 96.1% | [5] 95.2% | [6] 115% | [7] 91.9% | [8] 98.5% | [10] 90.5%

BrCCCOc1ccc(Oc2ccc(OCCCBr)cc2)cc1
inactive: [1] 97.4% | [2] 95.3% | [3] 105% | [4] 108% | [5] 120% | [6] 112%

CC(=O)OC1/C=C\CC/C=C\C1 (centres undefined)
inactive: [1] 109% | [2] 95.8% | [3] 93.5% | [4] 124% | [5] 96.3% | [6] 99.2% | [7] 86.9% | [8] 103% | [10] 116%

CCCCCCCCC(=O)Nc1ccc(O)cc1
inactive: [1] 93% | [2] 94.3% | [3] 61.9% | [4] 87.1% | [5] 79.2% | [6] 93.9% | [7] 102%

O=C(/C(Br)=C/c1ccccc1)c1ccccc1
active: [3] -62.5% | [4] 3.38% | [5] -71.3% | [6] -28.4% | [10] -25.2%
inactive: [1] 15.2% | [9] 109%

Cc1ccc(C(=O)NN)cc1
inactive: [1] 119% | [9] 97.1% | [3] 104% | [4] 110% | [5] 115% | [8] 99.5% | [10] 93%

O=C(Nc1ccc(Cl)c(Cl)c1)O/N=C\c1c(Cl)ccc([N+](=O)[O-])c1Cl
active: [1] -4.77% | [2] -52.4% | [3] -32.6% | [4] -97.2% | [5] -59.5% | [6] 7.78% | [8] -19.3% | [10] -32.9%
inactive: [7] 46%

COc1ccc(Cn2cc3c(c2)-c2oncc2CC3)cc1OC
inactive: [1] 43% | [9] 43.7% | [3] 44.1% | [4] 65.2% | [5] 44.3% | [6] 21.9% | [8] 14.9% | [10] 31%

CCCCCSc1ccc2nc(NC(=O)OCC)sc2c1
active: [7] -0.27%
inactive: [1] 45.5% | [9] 30.3% | [4] 49.7% | [5] 39.7% | [6] 27.6% | [8] 12.4% | [10] 26.5%

CC1=NN(c2cccc(Cl)c2)C(=O)/C1=C\c1cn(-c2nc(N3CCOCC3)nc(N3CCOCC3)n2)c2ccccc12
inactive: [1] 110% | [9] 105% | [3] 83.3% | [4] 93.4% | [5] 103% | [7] 116% | [8] 100% | [10] 106%

O=C(/C=C\c1ccc(NCc2ccc(C(=O)O)cc2)cc1)CCl
inactive: [1] 97% | [2] 79.7% | [3] 78.6% | [4] 93.4% | [5] 93.3% | [6] 105% | [7] 55.6%
active: [8] -8.72% | [10] 6.28%

CCOC1=C(Cl)C(=O)C(OCC)=C(Cl)C1=O
inactive: [1] 100% | [2] 98.8% | [3] 83.8% | [4] 104% | [5] 106% | [6] 109% | [7] 128% | [10] 88.1%
active: [8] 9.18%

CCCC(=O)NNc1[nH]c(-c2ccc(OC)cc2)cc1C(=O)OCC
inactive: [1] 94.6% | [9] 108% | [3] 85.8% | [5] 73.1% | [6] 91.1%
active: [4] -16.1% | [8] 5.87% | [10] 3.23%

CNCCCNCCCCNCCCN1C(=O)c2ccc3c4c(ccc(c24)C1=O)C(=O)N(CCCNCc1ccccc1OC)C3=O
inactive: [1] 14% | [2] 24.6% | [3] 16.8% | [4] 41.9% | [5] 26% | [6] 28.6% | [7] 45.1% | [8] 45.8% | [10] 24.9%

O=C1C(=O)c2ccccc2C(O)=C1CCCc1ccc(Oc2ccccc2)cc1
inactive: [1] 72.5% | [2] 77.8% | [3] 43.5% | [4] 90.7% | [5] 59.4% | [6] 43.3% | [7] 66.1% | [8] 32.1%

CCCCCCCCC1OC1CCCCCCCC(=O)O (centres undefined)
inactive: [1] 103% | [2] 94.5% | [3] 96.7% | [4] 104% | [5] 103% | [6] 100% | [7] 102% | [8] 93% | [10] 104%

O=C(O)c1ccc(Br)nc1
inactive: [1] 96.1% | [9] 95.6% | [3] 86.3% | [4] 86.8% | [5] 103% | [8] 95.7% | [10] 99.8%

COc1ccccc1Cn1cc2c(c1)-c1oncc1CC2
active: [6] 9.72%
inactive: [1] 35.6% | [9] 20.8% | [3] 31.6% | [5] 55.5% | [7] 29.2% | [8] 17.6% | [10] 25.6%

Cn1c2c(cc(S(=O)(=O)c3ccccc3)c1=O)CCc1c-2cnn1-c1ccc(Cl)cc1
active: [1] -9.09% | [9] 5.95% | [3] -14.2% | [5] 6.4% | [7] -14.5%
inactive: [4] 34.6% | [8] 98.2%

COc1ccc(C2=NN(C(=O)c3cc(-c4ccc(C)cc4)nc4ccccc34)C(c3cc(-c4ccccc4)nn3-c3ccccc3)C2)cc1 (centres undefined)
inactive: [1] 94.9% | [9] 99.6% | [3] 79.8% | [4] 113% | [5] 98.6% | [7] 91% | [8] 81.5%

Cn1cnc2nc[nH]c2c1=S
inactive: [1] 106% | [9] 113% | [4] 88.4% | [5] 97% | [6] 97.9% | [8] 98.7% | [10] 102%

O=C(NCCNCCO)c1cc([N+](=O)[O-])cc([N+](=O)[O-])c1O
inactive: [1] 117% | [2] 96.1% | [3] 95.9% | [4] 101% | [5] 107% | [6] 100% | [7] 106% | [8] 94.3% | [10] 102%

O=C1CCNC1
inactive: [1] 109% | [2] 103% | [3] 92.1% | [4] 100% | [5] 101% | [6] 113% | [7] 94.9%

CC1(C)NC(=S)NC1=O
inactive: [1] 129% | [2] 105% | [3] 90.6% | [4] 112% | [5] 109% | [6] 97.8% | [7] 88.3% | [8] 88.2% | [10] 90.8%
